Measurements reported in PubChem BioAssay (NCATS).
“And” between values parts separate entries of the source, which are not always exact repeats. Identical values can stand only once. Records with an inconclusive call do not appear. The source made the active and inactive calls. Unless noted, calls follow the shape of the dose curve; as a rule, active = well fitted curve in the direction sought with a large enough effect; inconclusive = small, poorly fitted or top-dose-only effect, or another doubt; inactive = no such curve, though single readings can be large; an effect the other way counts as inactive or inconclusive.

How the values were obtained:
[1] = biological target: Estrogen receptor (Homo sapiens) (UniProt P03372); experiment: qHTS assay for small molecule antagonists of estrogen receptor alpha signaling (AID 588513; active = well fitted curve in the direction sought with a large enough effect in the signal ratio, with a control signal flat, not every such curve was filed as active; the % refers to the signal ratio; also: % is scaled to controls: 0 for no effect and ±100 for the full control effect)
Estrogen receptor (Homo sapiens), sequence (P03372 whole entry, looked up): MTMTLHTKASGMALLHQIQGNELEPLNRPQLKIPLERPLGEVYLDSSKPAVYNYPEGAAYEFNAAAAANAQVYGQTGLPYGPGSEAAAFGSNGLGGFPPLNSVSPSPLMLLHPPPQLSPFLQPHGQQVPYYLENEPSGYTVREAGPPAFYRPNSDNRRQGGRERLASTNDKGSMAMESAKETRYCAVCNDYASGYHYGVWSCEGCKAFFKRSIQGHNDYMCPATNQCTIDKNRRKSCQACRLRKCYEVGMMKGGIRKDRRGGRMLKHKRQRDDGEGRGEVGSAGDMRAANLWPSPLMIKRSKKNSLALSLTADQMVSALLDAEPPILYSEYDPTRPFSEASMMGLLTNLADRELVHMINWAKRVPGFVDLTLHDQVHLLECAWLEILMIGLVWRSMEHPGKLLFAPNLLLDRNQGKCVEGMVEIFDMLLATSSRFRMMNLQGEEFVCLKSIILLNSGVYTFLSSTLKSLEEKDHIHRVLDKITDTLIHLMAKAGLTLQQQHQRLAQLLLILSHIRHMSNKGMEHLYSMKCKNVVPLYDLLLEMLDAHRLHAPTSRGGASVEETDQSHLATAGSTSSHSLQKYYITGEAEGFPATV
Summary of the method: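 Beta-lactamase reporter, antagonist mode, HEK 293 GripTite cells; 0.5nM E2 stimulus, 18 h, 37 C; CCF4 dye 2 h RT; fluorescence. IC50 and efficacy from Hill fits, normalized to E2 and DMSO.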

[2] = biological target: Estrogen receptor (Homo sapiens) (UniProt P03372); experiment: qHTS assay for small molecule agonists of estrogen receptor alpha signaling (AID 588514; calls by dose curve;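 also: 0% = vehicle only and 100% = reference agonist; nearly all actives have a fitted effect of over 70% in size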)
Summary of the method: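 EC50 and efficacy came from Hill fits of beta-lactamase reporter signal (CCF4 dye, 2 h at room temperature) scaled between DMSO and 20 nM 17-beta-estradiol. Agonist mode: HEK293 ER-alpha-UAS-bla cells in charcoal/dextran-stripped serum medium, 18 h compound exposure at 37 C.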

[3] = qHTS assay for small molecule antagonists of peroxisome proliferator-activated receptor delta signaling (AID 588535; active = well fitted inhibition curve with a large enough effect in the signal ratio, with a control signal flat, not every such curve was filed as active; the % refers to the signal ratio;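 as to max response: cells co-treated with a PPAR-delta agonist as stimulator during compound exposure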); conditions: HEK293T PPARd-UAS-bla, beta-lactamase FRET ratio, 18 h; 460 nm channel
Summary of the method: (§1)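 Inhibition of PPAR-delta response element-driven beta-lactamase expression is measured in HEK293T cells exposed to a compound titration series for 18 hrs at 37 C. Half-maximal inhibition comes from Hill equation fitting.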

[4] = biological target: Peroxisome proliferator-activated receptor delta (Homo sapiens) (UniProt Q03181); experiment: as above
Peroxisome proliferator-activated receptor delta (Homo sapiens), sequence (Q03181 whole entry, looked up): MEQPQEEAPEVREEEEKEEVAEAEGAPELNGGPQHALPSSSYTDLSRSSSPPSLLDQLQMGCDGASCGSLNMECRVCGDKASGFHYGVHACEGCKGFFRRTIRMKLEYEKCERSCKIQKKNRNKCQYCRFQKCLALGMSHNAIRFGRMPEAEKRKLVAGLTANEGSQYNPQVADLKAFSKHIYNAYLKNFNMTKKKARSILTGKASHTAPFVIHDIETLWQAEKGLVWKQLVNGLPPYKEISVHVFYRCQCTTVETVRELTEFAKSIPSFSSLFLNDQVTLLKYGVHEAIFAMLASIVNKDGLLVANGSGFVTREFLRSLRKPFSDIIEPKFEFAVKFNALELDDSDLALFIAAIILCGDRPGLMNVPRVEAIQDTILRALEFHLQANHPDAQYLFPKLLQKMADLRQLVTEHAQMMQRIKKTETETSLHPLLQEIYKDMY
Summary of the method: as §1

[5] = biological target: Peroxisome proliferator-activated receptor gamma (Homo sapiens) (UniProt P37231); experiment: qHTS assay for small molecule agonists of peroxisome proliferator-activated receptor gamma signaling (AID 588536; active = well fitted curve in the direction sought with a large enough effect in the signal ratio, with a control signal flat, not every such curve was filed as active; the % refers to the signal ratio;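 also: 0% = DMSO basal wells and 100% = rosiglitazone at 2 µM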)
Peroxisome proliferator-activated receptor gamma (Homo sapiens), sequence (P37231 whole entry, looked up): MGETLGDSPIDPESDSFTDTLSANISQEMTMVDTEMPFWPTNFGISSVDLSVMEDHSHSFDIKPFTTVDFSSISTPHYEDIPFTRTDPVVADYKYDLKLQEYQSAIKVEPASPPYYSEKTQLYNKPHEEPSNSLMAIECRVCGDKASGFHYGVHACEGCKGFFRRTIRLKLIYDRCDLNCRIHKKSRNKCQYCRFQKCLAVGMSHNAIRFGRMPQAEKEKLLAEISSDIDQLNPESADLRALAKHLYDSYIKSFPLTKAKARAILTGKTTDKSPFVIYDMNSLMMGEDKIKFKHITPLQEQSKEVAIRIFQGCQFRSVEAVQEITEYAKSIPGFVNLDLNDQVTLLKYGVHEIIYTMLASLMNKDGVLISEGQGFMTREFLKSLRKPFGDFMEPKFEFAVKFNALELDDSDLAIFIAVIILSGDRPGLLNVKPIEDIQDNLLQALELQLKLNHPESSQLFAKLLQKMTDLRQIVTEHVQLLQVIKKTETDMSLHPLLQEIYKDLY
Summary of the method: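 Using GeneBLAzer HEK293 cells, response was quantified by CCF4 fluorescence and normalized between basal DMSO (0%) and rosiglitazone 2 uM (100%); curves yielded half-maximal stimulation concentration and efficacy.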

[6] = qHTS assay for small molecule agonists of retinoid X receptor alpha signaling (AID 588544; calls by dose curve;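 as to activation: 0% = DMSO basal wells and 100% = reference agonist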); conditions: HEK293T RXRa-UAS-bla, beta-lactamase reporter, 18 h; 530 nm emission
[7] = biological target: Retinoic acid receptor RXR-alpha (Homo sapiens) (UniProt P19793); experiment: as above
Retinoic acid receptor RXR-alpha (Homo sapiens), sequence (P19793 whole entry, looked up): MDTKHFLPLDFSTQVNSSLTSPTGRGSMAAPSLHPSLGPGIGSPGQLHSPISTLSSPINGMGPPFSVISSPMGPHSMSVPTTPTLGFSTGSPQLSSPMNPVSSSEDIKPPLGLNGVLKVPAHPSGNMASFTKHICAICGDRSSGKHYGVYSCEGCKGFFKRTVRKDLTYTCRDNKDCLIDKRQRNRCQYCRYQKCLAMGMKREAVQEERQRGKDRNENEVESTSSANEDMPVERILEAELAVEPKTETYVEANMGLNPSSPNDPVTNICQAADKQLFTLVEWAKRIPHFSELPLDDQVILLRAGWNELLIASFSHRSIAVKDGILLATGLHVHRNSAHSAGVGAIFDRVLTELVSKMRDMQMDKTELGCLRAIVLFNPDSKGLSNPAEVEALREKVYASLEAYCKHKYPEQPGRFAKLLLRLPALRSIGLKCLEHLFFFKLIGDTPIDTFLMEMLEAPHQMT

[8] = qHTS assay for small molecule antagonists of retinoid X receptor alpha signaling (AID 588546; active = well fitted inhibition curve with a large enough effect in the signal ratio, with a control signal flat, not every such curve was filed as active; the % refers to the signal ratio;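 also: cells stimulated with 9-cis-retinoic acid as agonist; % is scaled to controls: 0 for no effect and ±100 for the full control effect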); conditions: HEK293T RXRa-UAS-bla, beta-lactamase ratio, antagonist mode; measured here: W530 green channel, cytotoxicity proxy
Summary of the method: (§2)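 Beta-lactamase reporter inhibition, read as CCF4 fluorescence ratio (ex 405, em 460/530 nm) after 2 h at RT. HEK293T UAS-bla cells, 2500/well, were stimulated with 9-cis-RA at 500 or 100 nM final alongside test compound for 18 h at 37 C.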

[9] = biological target: Retinoic acid receptor RXR-alpha (Homo sapiens) (UniProt P19793); experiment: as above; conditions: HEK293T RXRa-UAS-bla, beta-lactamase ratio, antagonist mode
Summary of the method: as §2

[10] = qHTS assay for small molecule activators of the nuclear factor-kappa B (NF-kB) signaling pathway (AID 651749; active = well fitted activation curve with a large enough effect in the signal ratio; the % refers to the signal ratio; also: series mostly up to about 77 µM; % of control where 0% means no effect); conditions: NF-kB-bla ME-180 cells, beta-lactamase FRET ratio, 16 h; activation: stronger effect = higher value
Summary of the method: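 Human ME-180 cervical cells with an NF-kB-bla construct; compounds added via 23 nL pin transfer, DMSO as vehicle; incubation 16 hr. Reporter activity measured by FRET disruption.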

[11] = qHTS assay for environmental chemicals that activate the Aryl hydrocarbon Receptor (AhR) signaling pathway (AID 651777); conditions: 1A2-DRE human hepatoma cells, luciferase, 24 h; activation: stronger effect = higher value; also: % of control where 0% means no effect; nearly all actives have a fitted effect of over 15% in size
Summary of the method: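 Luminescence read-out: One-Glo added for 30 min at RT after 24 hr compound treatment (37 C, 5% CO2) of human hepatoma cells expressing a DRE/CYP1A2 promoter–luciferase reporter; increased signal indicates AhR activation.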

[12] = biological target: Peroxisome proliferator-activated receptor alpha (Homo sapiens) (UniProt Q07869); experiment: qHTS assay for small molecule agonists of the peroxisome proliferator-activated receptor alpha (PPARalpha) signaling pathway (AID 651778); conditions: PathHunter PPARalpha complementation, chemiluminescence, 6 h; max response: stronger effect = higher value; also: % of control where 0% means no effect
Peroxisome proliferator-activated receptor alpha (Homo sapiens), sequence (Q07869 whole entry, looked up): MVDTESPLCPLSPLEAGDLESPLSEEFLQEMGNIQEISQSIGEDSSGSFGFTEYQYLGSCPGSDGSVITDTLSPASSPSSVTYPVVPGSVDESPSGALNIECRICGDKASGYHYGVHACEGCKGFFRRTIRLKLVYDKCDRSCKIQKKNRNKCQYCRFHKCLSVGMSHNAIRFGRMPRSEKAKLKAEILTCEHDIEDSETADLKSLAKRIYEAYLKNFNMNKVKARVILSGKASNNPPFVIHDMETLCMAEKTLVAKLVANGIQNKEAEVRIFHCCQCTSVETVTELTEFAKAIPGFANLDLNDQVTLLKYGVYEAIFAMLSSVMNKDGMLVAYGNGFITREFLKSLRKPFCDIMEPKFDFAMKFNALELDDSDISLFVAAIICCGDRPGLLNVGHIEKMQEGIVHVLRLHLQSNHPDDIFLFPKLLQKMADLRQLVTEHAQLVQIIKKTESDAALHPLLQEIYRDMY
Summary of the method: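 Cells plated at 2,000/well and held overnight at 37 C, 5% CO2, then compound added by pin tool for 6 hr; after PathHunter detection reagent and 60 min at room temperature, chemiluminescence from enzyme complementation was read.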

[13] = qHTS assay for small molecule agonists of the antioxidant response element (ARE) signaling pathway measured by Nrf2-dependant transcriptional activity (AID 720636; active = well fitted curve in the direction sought with a large enough effect in the repeat runs; an effect the other way counts as inactive or inconclusive;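 also: HepG2 cells with an ARE-driven luciferase reporter; % of control where 0% means no effect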)
Summary of the method: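 HepG2 ARE-luc reporter line, 1% dialyzed FBS; 6 hr attachment at 37 C, compound pinned in, 16 hr at 37 C/5% CO2; ONE-Glo, 30 min RT, luminescence read.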

[14] = qHTS assay for small molecule agonists of the antioxidant response element (ARE) signaling pathway measured by Nrf2-dependant transcriptional activity - cell viability counter screen (AID 720653; active = well fitted curve in the direction sought with a large enough effect in the repeat runs; an effect the other way counts as inactive or inconclusive; also: % is scaled to controls: 0 for no effect and ±100 for the full control effect); conditions: ARE-bla HepG2 viability, CellTiter-Glo ATP luminescence, 16 h; max response: stronger effect = lower value
Summary of the method: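 ARE-bla HepG2 cells (2,000/well) rested 5 hrs at 37C/5% CO2, then exposed to compounds in DMSO for 16 hrs. Viability was read in the same wells as intracellular ATP by luminescence, 30 min at room temperature after reagent addition.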

[15] = qHTS assay for cell viability of HEK293 cells (AID 743288); conditions: ATP luminescence (CellTiter-Glo), 18 h; max response: stronger effect = lower value; also: % is scaled to controls: 0 for no effect and ±100 for the full control effect; nearly all actives have a fitted effect of over 50% in size
Summary of the method: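 ATP luminescence (CellTiter-Glo) reports metabolically competent cell number after parental HEK293 cells, 2,000/well, were treated with DMSO-dissolved compounds for 18 h at 37 C; reagent incubation 30 min, room temperature.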

[16] = qHTS assay for cell viability of the p53RE-bla HCT-116 cell line (AID 743292); also: % is scaled to controls: 0 for no effect and ±100 for the full control effect; nearly all actives have a fitted effect of over 55% in size
Summary of the method: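 Luminescent ATP quantitation (CellTiter-Glo) served as the viability read-out; reagent was added after 16 h compound exposure at 37 C and read after 30 min at room temperature. Cells: p53RE-bla HCT-116, 4,000 per well.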

[17] = biological target: Nuclear receptor subfamily 1 group I member 2 (Rattus norvegicus) (UniProt Q9R1A7); experiment: qHTS assay for small molecule activators of the rat pregnane X receptor (rPXR) signaling pathway (AID 651751; call rule not given here; also: 0% is about no effect); conditions: rPXR reporter cells, luciferase (One-Glo), 24 h
Nuclear receptor subfamily 1 group I member 2 (Rattus norvegicus), sequence (Q9R1A7 whole entry, looked up): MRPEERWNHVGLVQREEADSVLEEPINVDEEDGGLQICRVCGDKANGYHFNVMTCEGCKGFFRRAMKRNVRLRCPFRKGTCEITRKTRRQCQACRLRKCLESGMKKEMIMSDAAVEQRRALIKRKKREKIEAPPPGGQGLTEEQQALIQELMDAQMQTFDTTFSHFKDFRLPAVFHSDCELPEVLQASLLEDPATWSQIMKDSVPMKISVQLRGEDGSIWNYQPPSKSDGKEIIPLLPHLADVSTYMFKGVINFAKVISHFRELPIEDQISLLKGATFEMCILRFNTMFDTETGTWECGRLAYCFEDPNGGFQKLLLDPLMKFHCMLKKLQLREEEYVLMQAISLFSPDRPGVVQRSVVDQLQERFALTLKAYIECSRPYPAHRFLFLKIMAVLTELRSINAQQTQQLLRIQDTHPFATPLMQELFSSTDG

[18] = qHTS assay for small molecule activators of the human pregnane X receptor (PXR) signaling pathway (AID 720659; call rule not given here; also: 0% is about no effect)
[19] = biological target: Glucocorticoid receptor (Homo sapiens) (UniProt P04150); experiment: qHTS assay for small molecule antagonists of glucocorticoid receptor signaling (AID 588533; active = well fitted inhibition curve with a large enough effect in the signal ratio, with a control signal flat, not every such curve was filed as active; the % refers to the signal ratio;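 also: cells stimulated with 2 nM dexamethasone as agonist; % is scaled to controls: 0 for no effect and ±100 for the full control effect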)
Glucocorticoid receptor (Homo sapiens), sequence (P04150 whole entry, looked up): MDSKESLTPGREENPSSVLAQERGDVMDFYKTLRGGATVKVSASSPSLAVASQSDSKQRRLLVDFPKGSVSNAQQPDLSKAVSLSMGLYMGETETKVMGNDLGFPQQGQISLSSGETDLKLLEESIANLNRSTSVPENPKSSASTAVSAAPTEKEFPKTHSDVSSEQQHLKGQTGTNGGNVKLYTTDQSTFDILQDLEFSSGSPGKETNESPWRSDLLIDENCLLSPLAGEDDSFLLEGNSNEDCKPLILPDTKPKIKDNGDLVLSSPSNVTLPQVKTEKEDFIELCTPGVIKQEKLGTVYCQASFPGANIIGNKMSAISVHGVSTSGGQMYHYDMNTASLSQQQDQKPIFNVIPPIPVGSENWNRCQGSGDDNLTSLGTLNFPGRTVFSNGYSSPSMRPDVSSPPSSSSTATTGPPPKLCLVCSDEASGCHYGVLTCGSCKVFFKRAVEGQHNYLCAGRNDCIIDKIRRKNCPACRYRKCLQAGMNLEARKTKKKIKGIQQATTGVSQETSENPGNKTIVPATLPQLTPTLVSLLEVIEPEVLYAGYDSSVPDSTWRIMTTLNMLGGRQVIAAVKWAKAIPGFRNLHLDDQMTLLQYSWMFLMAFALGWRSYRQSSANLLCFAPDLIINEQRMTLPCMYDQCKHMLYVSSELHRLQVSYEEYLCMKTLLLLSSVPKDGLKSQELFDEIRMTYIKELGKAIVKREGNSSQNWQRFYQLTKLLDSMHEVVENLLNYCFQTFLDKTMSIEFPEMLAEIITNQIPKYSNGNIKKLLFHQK
Summary of the method: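 Antagonist-mode qHTS: compound titrations added to GRE-bla HeLa cells, then dexamethasone 2 nM final; 18 h, 37 C. CCF4 FRET fluorescence normalized to dexamethasone and DMSO; IC50 from Hill fit.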

[20] = biological target: Thyroid hormone receptor beta (Homo sapiens) (UniProt P10828); experiment: qHTS assay for small molecule agonists of thyroid hormone receptor beta signaling (AID 588545; calls by dose curve;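 also: 0% = DMSO only and 100% = 10 nM T3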)
Thyroid hormone receptor beta (Homo sapiens), sequence (P10828 whole entry, looked up): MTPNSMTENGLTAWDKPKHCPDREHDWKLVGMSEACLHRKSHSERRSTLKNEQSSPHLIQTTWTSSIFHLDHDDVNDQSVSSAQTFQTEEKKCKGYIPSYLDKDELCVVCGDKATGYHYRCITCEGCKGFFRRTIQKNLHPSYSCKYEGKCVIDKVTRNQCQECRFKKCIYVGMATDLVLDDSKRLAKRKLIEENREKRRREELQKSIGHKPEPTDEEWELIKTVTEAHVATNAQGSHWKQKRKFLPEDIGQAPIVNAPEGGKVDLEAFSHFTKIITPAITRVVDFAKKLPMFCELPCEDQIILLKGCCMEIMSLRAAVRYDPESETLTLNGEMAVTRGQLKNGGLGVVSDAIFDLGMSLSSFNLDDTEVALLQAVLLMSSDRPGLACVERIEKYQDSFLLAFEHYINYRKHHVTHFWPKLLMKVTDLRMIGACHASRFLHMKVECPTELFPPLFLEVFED
Summary of the method: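 Beta-lactamase reporter activity under TR response element control is measured in HEK 293 cells after 18 hrs compound exposure. Signal is ratiometric CCF4 fluorescence, 460/530 nm.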

C=CC(=O)NC(C)(C)CS(=O)(=O)O
-14.1% and -12.4%: max response [6]
inactive: Potency [1] | Potency [2] | Potency [4] | outcome [5] | Potency [7] | max response [9] -8.43% and -30.3% | activation [10] -1.64% and -0.911% | activation [11] 1.15% and -0.952% | max response [12] 2.58% and -1.53% | Potency [13] | max response [14] -6.76% and -9.12% | max response [15] -20.6% and -8.34% | Potency [16] | max response [17] -5.7% and -3.87% | outcome [18]
15.1% and -58.6%: max response [3]
6.06% and 6.67%: max response [8]

CC(C)OB(OC(C)C)OC(C)C
-7.32%: max response [8]
-15.5%: max response [6]
inactive: Potency [1] | Potency [2] | Potency [19] | outcome [5] | Potency [7] | max response [9] 0.387% | activation [10] 1.02% | activation [11] 9.09% | max response [12] -0.0686% | Potency [13] | max response [14] -7.65% | max response [15] -7.12% | Potency [16] | max response [17] 0.348% | outcome [18]

CCCCCCCCCCCO
-7.63%: max response [3]
-10.8%: max response [6]
inactive: Potency [1] | Potency [2] | Potency [4] | outcome [5] | Potency [7] | Potency [20] | activation [10] 0.0542% | activation [11] -0.0375% | max response [12] 1.65% | Potency [13] | max response [15] 4.45% | max response [17] 2%

O=[N+]([O-])c1ccc2c(c1)Cc1ccccc1-2
-2.02%: max response [8]
inactive: Potency [1] | Potency [2] | Potency [19] | Potency [4] | Potency [7] | Potency [20] | max response [9] -11.9% | activation [10] -1.58% | activation [11] 0.842% | max response [12] -0.719% | max response [14] -13.8% | max response [15] -16.4% | Potency [16] | max response [17] 5.85% | outcome [18]
11.1%: max response [3]
-11.5%: max response [6]
